Shown are actives, neighbours in structure and some others; about 13% of the full set was active somewhere.
miR-21 reporter – qHTS Assay for Modulators of miRNAs and/orActivators of miR-21. 340,000 tested, under 10 active. HeLa miR-21 FLuc reporter, luciferase, 48 h. Potency, µM (top dose mostly 38.3 µM), without a hit: top-dose activity change, positive = activation, hits mostly activators;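 further: % of control where 0% means no effect; miR-21 action dims this reporter so a rising signal means less miR-21 action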
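HeLa cells stably expressing CMV-driven firefly luciferase with a downstream miR-21 binding sequence, endogenously expressing miR-21, were treated with titrations (up to about 40uM final) for 48 hours at 37 degree Celsius. Luciferase luminescence was read after lysis.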
KDM4E inh – qHTS Assay for Inhibitors of Human Jumonji Domain Containing 2E (JMJD2E) | Lysine-specific demethylase 4E (Homo sapiens), B2RXH2 | JMJD2E catalytic domain, FDH-coupled NADH fluorescence (FDH is formaldehyde dehydrogenase) | Potency, µM (series often up to 57.1 µM), for the others: at the highest dose activity change, negative = inhibition, usual class: inhibitors | hit rate 1.6% among 230,000 | AID 2147, 2009; active means well fitted inhibition curve with a large enough effect, not every such curve was filed as active; inconclusive means small, poorly fitted or top-dose-only effect, or another doubt; inactive means no such curve, though single readings can be large or run the other way;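 further: potency means the concentration at half of the fitted maximal effect; 0% = wells with enzyme and -100% = buffer wells without enzyme; nearly all actives have a fitted effect of over 50% in size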
Target sequence (B2RXH2 1-337 limits assumed): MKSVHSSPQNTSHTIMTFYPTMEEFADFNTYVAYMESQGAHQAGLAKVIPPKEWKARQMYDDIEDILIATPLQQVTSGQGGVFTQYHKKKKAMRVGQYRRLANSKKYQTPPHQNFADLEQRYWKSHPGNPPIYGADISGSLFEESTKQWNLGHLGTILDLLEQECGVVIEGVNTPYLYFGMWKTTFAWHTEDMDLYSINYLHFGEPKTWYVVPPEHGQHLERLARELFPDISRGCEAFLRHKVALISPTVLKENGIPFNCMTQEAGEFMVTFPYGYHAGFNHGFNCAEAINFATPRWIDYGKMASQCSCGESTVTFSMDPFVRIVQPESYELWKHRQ
Sfp PPTase inh – qHTS Assay for Inhibitors of Bacillus subtilis Sfp phosphopantetheinyl transferase (PPTase). 4'-phosphopantetheinyl transferase ffp (Bacillus subtilis), Q9F4F7. Biochemical Sfp PPTase activity, qHTS. Potency, µM, for the others: largest response in the series, negative = inhibition, actives largely listed as inhibitors. hit rate 3.5% among 310,000;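 further: the enzyme is Sfp with the accession as filed and its product quenches rhodamine fluorescence; potency means the concentration at half of the fitted maximal effect; 0% = enzyme reaction without inhibitor and -100% = no enzyme wells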
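Reaction rates are the 30-min fluorescence difference (ex 525, em 598 nm) in wells containing 15 nM Sfp, 5 uM rhodamine-CoA and 12.5 uM BHQ-2-YbbR at pH 7.6 with 10 mM MgCl2.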
LMNA splice mod – qHTS Assay for Modulators of Lamin A Splicing. AID 1487, 2009. hit rate 0.01% among 200,000. Potency, µM (highest dose often 46.1 µM), for the others: at the top dose ratio change, negative = inhibition, most hits filed as inhibitors. HeLa LMNA splicing GFP/RFP minigene ratio, 48 h; active means well fitted inhibition curve with a large enough effect in the signal ratio, with a control signal flat, not every such curve was filed as active; inconclusive means small, poorly fitted or top-dose-only effect, or effect the other way, or a change in a side signal; the % refers to the signal ratio; further: potency means the concentration at half of the fitted maximal effect; on the % scale 0 is the no-effect control and ±100 the full control effect
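Read-out is the ratio of GFP to DsRed2 object intensity, acquired by 488 nm laser-scanning cytometry on HeLa lamin A-EGFP minigene reporter cells. Compound incubation 48 hrs at 37 °C in Opti-MEM with 2% FBS; DMSO 0.5% final.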
G9a block – qHTS Assay for Inhibitors of Histone Lysine Methyltransferase G9a | Histone-lysine N-methyltransferase EHMT2 (Homo sapiens), Q96KQ7 | G9a H3K9 monomethylation, AlphaScreen, 2 h | Potency, µM (series often up to 102 µM), for inactives: at the top dose activity, negative = inhibition, usual class: inhibitors | hit rate 8.8% among 350,000; further: potency means the concentration at half of the fitted maximal effect; on the % scale 0 is the no-effect control and ±100 the full control effect; nearly all actives have a fitted effect of over 75% in size
Target sequence (Q96KQ7 913-1193 limits assumed): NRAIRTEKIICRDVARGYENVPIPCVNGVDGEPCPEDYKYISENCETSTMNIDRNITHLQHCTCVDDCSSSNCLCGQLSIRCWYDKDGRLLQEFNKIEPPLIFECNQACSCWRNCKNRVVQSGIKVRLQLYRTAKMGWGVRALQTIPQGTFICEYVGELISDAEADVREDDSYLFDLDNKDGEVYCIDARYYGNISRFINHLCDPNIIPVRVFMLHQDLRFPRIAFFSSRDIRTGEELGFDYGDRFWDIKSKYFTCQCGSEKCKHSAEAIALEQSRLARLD
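Signal arises when biotinylated H3K9 peptide, once monomethylated, bridges streptavidin donor and antibody-captured acceptor beads. Enzyme at 20 nM was preincubated 15 min with test compounds; peptide 500 nM and SAM 20 uM then reacted for 2 h.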
ALDH1A1 inh – qHTS Assay for Inhibitors of Aldehyde Dehydrogenase 1 (ALDH1A1); Aldehyde dehydrogenase 1A1 (Homo sapiens), P00352; Purified ALDH1A1, NADH fluorescence, propionaldehyde substrate; Potency, µM (series often up to 75.3 µM), for the others: top-dose activity, negative = inhibition, usual class: inhibitors; hit rate 7.3% among 220,000; AID 1030, 2008; active means well fitted inhibition curve with a large enough effect, not every such curve was filed as active; inconclusive means small, poorly fitted or top-dose-only effect, or another doubt; inactive means no such curve, though single readings can be large or run the other way;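 further: potency means the concentration at half of the fitted maximal effect; plate controls were no enzyme wells and a reference inhibitor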
An asterisk follows results filed as active; ? = inconclusive; / = no result shown; ! = not active in a repeat; [ ] = dose if it differs, or a comment. Unless noted, the call rests on the fitted dose curve; in most records, active means well fitted curve in the direction sought with a large enough effect; inconclusive means small, poorly fitted or top-dose-only effect, or another doubt; inactive means no such curve, though single readings can be large; an effect the other way counts as inactive or inconclusive.

SMILES | miR-21 reporter | KDM4E inh | Sfp PPTase inh | LMNA splice mod | G9a block | ALDH1A1 inh
CN(CC(=O)NCc1ccc(F)cc1)S(=O)(=O)c1ccc2[nH]c3c(c2c1)CCCC3 | ? | / | / | ? | 16µM* | /
COc1cccc(/C=N\NC(=O)Cn2nnc3ccccc32)c1O | 11% | 28µM* | 24% | ? | 4% | 10%
O=C(N/C=C/c1ccco1)OCc1ccccc1 | -9% | -23% | -13% | / | 50µM* | ?
Cc1ccc2cc3cc(C(=O)Nc4ccc(F)cc4Cl)oc3nc2c1 | 1% | / | / | ? | 22%[59 µM] | /
CCOc1ncccc1C(=O)NCCc1ccc(Cl)cc1 | -15% | / | 2% | / | 29% | /
Cc1cccc(NC(=O)c2c(NC(=O)c3ccccc3)sc3c2CCCC3)c1 | -4% | / | / | / | 1.3µM* | /
CCc1nnc(NC(=O)CSc2nnc(-c3cc4ccccc4cc3O)n2CC)s1 | -4% | -8% | -3% | ? | 28µM* | 0%
Cc1nc2sc(C(c3ccccc3)N3CC(C)OC(C)C3)c(O)n2n1 (stereo unspecified) | -4% | 2% | 28% | 7% | 6% | -7%
O=C(NC1CCCCC1)C(c1ccncc1)N(Cc1ccc(F)cc1)C(=O)c1ccccn1 (stereo unspecified) | 3% | / | 6% | / | ? | /
Cc1ccc(S(=O)(=O)c2cc(O)ccc2O)cc1C | 0% | 0% | -17% | / | 50µM* | ?
CO[C@H]1[C@H](O[C@H]2O[C@@H](C)[C@@H](O[C@@H]3C[C@](C)(O)[C@H](O)[C@H](C)O3)[C@@H](N(C)C)[C@@H]2O)[C@@H](CC=O)C[C@@H](C)[C@@H](O[C@H]2CC[C@H](N(C)C)[C@H](C)O2)/C=C\C=C/C[C@@H](C)OC(=O)C[C@H]1O | / | -5%[25.5 µM] | 20% | ? | 35%[21.5 µM] | 2%[20.9 µM]
N#Cc1ccsc1NC(=O)COC(=O)C1=NNC(=O)CC1 | / | / | / | / | -13%[59 µM] | /
COc1ccc(/C=C/C(=O)NC(=S)NNC(=O)c2ccco2)cc1OC | -3% | ? | 26% | / | 35µM* | /
CCOC(=O)C1=C(C)OC(N)=C(C#N)C1c1ccc(O)c(OC)c1 (stereo unspecified) | 5% | -10% | 14% | 3% | -13% | 8%
Cn1cc(S(=O)(=O)N2CCCCC2)cc1C(=O)Nc1ccc(OC(F)(F)F)cc1 | -3% | / | / | 13%[46 µM] | 10%[59 µM] | /
COc1ccc(/C=C(/NC(=O)c2ccccc2)C(=O)N2CCOCC2)cc1OC | -2% | / | 15% | / | 25% | /
CCC(/C=C1\Sc2ccc(OC)cc2N1CCO)=C\c1sc2ccc(OC)cc2[n+]1CCO | 23% | 2% | 22µM* | ? | 11µM* | ?
CCOc1ccc2nc(SCC(=O)Nc3cc4c(cc3C(C)=O)OCO4)[nH]c2c1 | 1% | -26% | -7% | 6%[0.0737 µM] | 20%[0.501 µM] | 25µM*
CC(C)OCCCNC1=C(Cl)C(=O)c2ccccc2C1=O | -21% | -12% | ? | / | / | /
CCNc1ncc2nc(-c3cccs3)c(=O)n(Cc3cccc(OC)c3)c2n1 | / | / | 16% | ? | -7%[0.501 µM] | ?
CCc1ccc(C(=O)c2cn(Cc3ccccc3)c3cc(OC)c(OC)cc3c2=O)cc1 | ? | / | / | / | -30%[59 µM] | /
O=C(NC(=S)NN1CCCCC1c1cccnc1)c1ccc(Br)cc1 (stereo unspecified) | -19% | 6% | -11% | / | 45µM* | ?
C=CCn1c(=S)[nH]c2scc(-c3cccs3)c2c1=O | 1% | -8% | 11% | ? | -4%[59 µM] | 13µM*
COc1ccc(Cc2c3cc(OC)c(OC)cc3cc[n+]2C)cc1OC | 3% | ? | 79µM* | / | -132%[59 µM] | /
N#Cc1ccccc1OCCOCCNC1CCCC1 | -1% | ? | 6% | -6% | 10µM* | -10%
SMILES | miR-21 reporter | KDM4E inh | Sfp PPTase inh | LMNA splice mod | G9a block | ALDH1A1 inh
COc1cc(/C=N/Nc2ncc(C(F)(F)F)cc2Cl)cc(OC)c1O | -1% | ? | 89µM* | ? | 2%[2.33 µM] | -24%
CC(C)NC(=O)c1nn(C)c2c1CS(=O)(=O)c1ccccc1-2 | 10% | / | / | 26%[46 µM] | 9%[59 µM] | /
CC(C)(C)C(=O)CN1CCN(C2c3ccccc3-c3ccccc32)CC1 | -10% | -17% | -10% | -1% | 50µM* | ?
O=C(O)CCC(=O)Nc1ccccc1C(=O)NCc1ccco1 | 0% | ? | -14% | 2% | ? | 1%
CC(c1ccccc1)N(C)C(=O)CSc1nnc(C2CC2)n1C1CC1 (stereo unspecified) | / | / | / | / | 24%[12.7 µM] | /
Cc1cc(NC(=O)COc2ccccc2)cc(-c2nc3ccccc3o2)c1O | 4% | / | / | / | -35%[59 µM] | /
CCCCCCCCCCCCC/C=C/[C@@H](O)[C@@H](N)CO | / | -1% | 79µM*! | ? | 8%[59 µM] | -10%
O=C(NC(=S)Nn1cnnc1)c1cccc(Br)c1 | 1% | 5% | -68% | 4% | 11µM* | 7.9µM*
CNC(=O)/C(C#N)=C/c1cc(C)n(-c2ccc(N3CCOCC3)cc2)c1C | -27% | ? | 8% | / | 3% | ?
CC(C)(C)NC(=O)C(c1ccncc1)N(Cc1cccs1)C(=O)c1csnn1 (stereo unspecified) | -2% | -9% | -9% | / | 1%[12.7 µM] | /
C/C(=C\c1ccccc1)CN1CCN(C)CC1 | -2% | / | -23% | / | 13µM* | /
O=C(OCC(=O)N1CCN(c2ccccc2)CC1)c1ccccn1 | -5% | 7% | 7% | 5% | -45% | 0%
CCc1ccc(NC(=O)CC2C(=O)N(c3ccc(C)cc3)C(=O)N2CCc2ccncc2)cc1 (stereo unspecified) | ? | -15% | -16% | 8%[9.22 µM] | -17% | 3.5µM*
CC1CCN(C(=O)COc2cccc3c2CCN(Cc2ccccc2)C3=O)CC1 | 14% | 5% | 4% | / | -32% | 28µM*
CCCCc1c(O)nc(SCCC(=O)O)[nH]c1=O | 0% | 2% | 1% | 5% | 24%[12.7 µM] | 12%
Fc1ccccc1NC(=S)NCc1ccc2c(c1)OCO2 | -20% | 4% | 10% | -1% | 19%[59 µM] | -14%
CCCCN1C(=O)C2Cc3c([nH]c4ccccc34)CN2C1=S (stereo unspecified) | 15% | ? | 56µM* | / | ? | ?
C=CCN(CC=C)CCOc1cccc2ccccc12 | -3% | ? | -16% | 10% | 11µM* | ?
CCN(CC)S(=O)(=O)c1cc(C(=O)Nc2cc(Cl)ccc2N2CCN(C)CC2)ccc1Cl | 16% | -1% | 50µM* | ? | 45µM* | 2%
Cc1cc(-c2ccc(C(C)C)c(S(=O)(=O)N3CCC(C)CC3)c2)on1 | 6% | / | -8% | / | / | /

Assay outcomes: PubChem, National Center for Advancing Translational Sciences (NCATS)
